The values that follow come from PubChem BioAssay.

Calls of active or inactive are those of the source. Unless noted, no rule for the calls is given here.

Assay [1] in a line: anti-His antibody binders, primary screen, artefact control for SMM control protein annotation, biochemical, small-molecule microarray, 635 nm fluorescence (AID 1128).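 Also: score merges feature fluorescence with signal-to-noise for each printed compound spot.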 The conditions noted are these: anti-His Alexa647 antibody binding, higher = more signal.
Assay [2] relates to Human papillomavirus type 1a E7 protein (residues 1-88). The assay is described as follows: HPV1a E7 small-molecule binders, primary screen, biochemical, small-molecule microarray, residues 1-88, 635 nm (AID 1129). The settings on record: small-molecule microarray binding, fluorescence 635 nm; higher = more signal.
Assay [3] has as its target Focal adhesion kinase 1 (Homo sapiens) (UniProt Q05397). The assay is described as follows: small-molecule microarray binders of FAK, primary screen, biochemical, 635/667 nm fluorescence, BSA, DTT (AID 1130).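 Also: composite of spot emission at 667 nm and signal to noise over triplicate slides.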 The conditions noted are these: PTK2 binding, 635 nm fluorescence, higher = more signal.
For assay [4], the system named is Fibrinogen (Alexa647-labelled). The assay is described as follows: fibrinogen binders on compound microarrays, profiling panel, artefact control for SMM control-protein annotation, biochemical, small-molecule microarray, 635/667 nm fluorescence (AID 1131).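 Also: z-score merges 667 nm fluorescence with per-spot signal-to-noise over triplicate slides.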 The settings on record: fibrinogen-A647 binding fluorescence, higher = more signal.
Assay [5] addresses Follistatin (Homo sapiens) (UniProt P19883). Nature of the assay: follistatin binders on small-molecule microarrays, primary screen, biochemical, small-molecule microarray, 635/667 nm fluorescence (AID 1132). The settings on record: FST binding, 635 nm fluorescence, higher = more signal.
Assay [6] has as its target Fibroblast growth factor 2 (Homo sapiens) (UniProt P09038). The assay is described as follows: FGF2 binders on small-molecule microarrays, primary screen, biochemical, small-molecule microarray, 635/667 nm fluorescence (AID 1133). The conditions noted are these: small-molecule microarray binding, FGF2, fluorescence 635/667; higher = more signal.
Assay [7] in a line: mitochondrial membrane potential change in A549 cells, profiling panel, cell-based, JC-1 fluorescence, basal, 24 h, 100 nL (AID 1138).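 Also: A549 lung adenocarcinoma cells under basal conditions with no added stimulus; test concentration not given here.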 The settings on record: higher = more signal.
In the next assay the test system is Lefty1. The assay is described as follows: Lefty1 binders on small-molecule microarrays, primary screen, biochemical, small-molecule microarray, 635/667 nm fluorescence (AID 1139). The settings on record: small-molecule microarray binding, fluorescence 635/667; higher = more signal.
The test system of assay [8] is wheat germ agglutinin (Triticum aestivum), Alexa647-labelled. The assay is described as follows: wheat germ agglutinin binders on compound microarrays, profiling panel, artefact control for SMM control-protein annotation, biochemical, small-molecule microarray, 635/667 nm fluorescence (AID 1140).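 Also: score merges 667 nm feature emission with signal to noise over triplicate slides.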 The conditions noted are these: WGA-A647 binding, 635 nm fluorescence, higher = more signal.

Assay [9] deals with Luciferin 4-monooxygenase (Photinus pyralis) (UniProt P08659). The assay is described as follows: firefly luciferase enzyme inhibitors, primary screen, biochemical, luminescence, purified enzyme, 2006 set (AID 1141).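 Also: cell-free assay with purified firefly luciferase at 100 ng per well in PBS; test concentration not given here.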 The conditions noted are these: SteadyGlo luminescence, 30 min, higher = more signal, called active from +8 up or from −8 down.
Sequence of Luciferin 4-monooxygenase (Photinus pyralis) (P08659 whole entry, looked up): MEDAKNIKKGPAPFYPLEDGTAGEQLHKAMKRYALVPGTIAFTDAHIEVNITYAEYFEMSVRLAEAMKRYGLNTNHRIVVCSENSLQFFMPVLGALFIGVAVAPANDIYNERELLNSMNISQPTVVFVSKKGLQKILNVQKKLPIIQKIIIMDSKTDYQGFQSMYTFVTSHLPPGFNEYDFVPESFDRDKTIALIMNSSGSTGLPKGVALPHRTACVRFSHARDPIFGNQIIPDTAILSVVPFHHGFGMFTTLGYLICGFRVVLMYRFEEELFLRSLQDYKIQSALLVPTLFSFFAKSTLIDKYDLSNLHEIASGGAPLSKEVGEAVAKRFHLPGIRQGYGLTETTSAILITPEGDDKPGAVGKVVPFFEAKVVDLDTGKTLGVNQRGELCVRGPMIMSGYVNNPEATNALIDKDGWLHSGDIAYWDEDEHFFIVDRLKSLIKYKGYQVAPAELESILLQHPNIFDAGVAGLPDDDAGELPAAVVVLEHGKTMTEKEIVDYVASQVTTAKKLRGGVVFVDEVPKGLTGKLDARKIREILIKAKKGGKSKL
Assay [10] has as its system Wnt5a (protein binding on small-molecule microarray). The assay is described as follows: Wnt5a binders on small-molecule microarray, primary screen, biophysical, 635/667 nm fluorescence (AID 1142).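 Also: fluorescence read at 667 nm with signal to noise per printed feature.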 The conditions noted are these: 635 nm fluorescence, higher = more signal.
The nature of assay [11]: cell viability in Huh7 cells, primary screen, cytotoxicity control for HCV replication inhibitor project, CellTiter-Glo luminescence, basal, 48 h (AID 1143).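 Also: Huh7 hepatoma cells carrying a hepatitis C replication reporter with no stimulus; test concentration not given here.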 The conditions noted are these: Huh7 HCV replicon, higher = more signal, called active from +8 up or from −8 down. A general note: Cellular ATP, detected with luciferase, serves as a proxy for viable cell number.
Assay [12] is described as follows: P. aeruginosa biofilm formation inhibitors, primary screen, PAO1 strain, BacTiter-Glo luminescence, LB-PBS (AID 1144). The conditions noted are these: 12 h, higher = more signal.
A short description of assay [13]: CREB reporter modulators without forskolin, primary screen, cell-based, PC12, CRE-LacZ reporter, unstimulated (AID 1145). The settings on record: no forskolin, luminescence, 4.5 h, higher = more signal, called active from +8 up or from −8 down.
Assay [14] is described as follows: CREB reporter modulators under forskolin, primary screen, cell-based, PC12, CRE-LacZ reporter, forskolin-stimulated (AID 1146).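 Also: PC12 cells with 6xCRE LacZ reporter stimulated by forskolin 10 µM; beta-galactosidase reporter signal reflecting CREB driven transcription.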 The conditions noted are these: luminescence, 4.5 h, higher = more signal, called active from +8 up or from −8 down.
In assay [15] the target is Streptavidin (Streptomyces avidinii) (UniProt P22629). Nature of the assay: streptavidin binders on small-molecule microarray, primary screen, artefact control for SMM compound annotation, biophysical, 635/667 nm fluorescence (AID 1147).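 Also: signal reflects streptavidin binding to arrayed compounds as a control protein.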 The conditions noted are these: streptavidin binding, higher = more signal.
Sequence of Streptavidin (Streptomyces avidinii) (P22629 whole entry, looked up): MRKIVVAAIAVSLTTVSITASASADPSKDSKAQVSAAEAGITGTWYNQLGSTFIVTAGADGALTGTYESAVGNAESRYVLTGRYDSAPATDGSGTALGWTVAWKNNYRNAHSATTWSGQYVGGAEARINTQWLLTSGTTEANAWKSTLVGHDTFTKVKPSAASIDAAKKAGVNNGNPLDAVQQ
Assay [16] can be described thus: small-molecule binders of probe aInhba, primary screen, biochemical, small-molecule microarray, 635/667 nm fluorescence (AID 1148).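 Also: score merges 667nm spot fluorescence with signal-to-noise for antibody binding to printed compounds.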 The settings on record: higher = more signal.
The target in assay [17] is Torsin-1A (Homo sapiens) (UniProt O14656). Nature of the assay: torsin A binders from cell lysate, primary screen, small-molecule microarray, wild-type, 635/667 nm (AID 1149). The conditions noted are these: COS7 hTOR1A-WT lysate, 635 nm fluorescence, higher = more signal.
Sequence of Torsin-1A (Homo sapiens) (O14656 whole entry, looked up): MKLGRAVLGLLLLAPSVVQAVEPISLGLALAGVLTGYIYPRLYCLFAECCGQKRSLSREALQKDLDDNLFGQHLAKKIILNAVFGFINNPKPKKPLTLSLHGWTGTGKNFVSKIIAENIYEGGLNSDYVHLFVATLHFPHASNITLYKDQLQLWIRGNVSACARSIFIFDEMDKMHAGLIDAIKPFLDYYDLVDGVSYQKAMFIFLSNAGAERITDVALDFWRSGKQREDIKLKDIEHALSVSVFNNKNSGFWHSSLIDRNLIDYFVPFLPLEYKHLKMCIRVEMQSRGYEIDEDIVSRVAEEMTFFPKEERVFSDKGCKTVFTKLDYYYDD
Assay [18] shares this target. Nature of the assay: small-molecule binders of mutant TOR1A in lysate, primary screen, cell lysate, small-molecule microarray, COS7 lysate, 635/667 nm fluorescence (AID 1150).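 Also: score pools 667 nm emission and signal to noise measuring lysate protein binding.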 The conditions noted are these: COS7 hTOR1A mutant lysate, 635 nm fluorescence, higher = more signal.
Assay [19] deals with Sonic hedgehog protein (Shh). Nature of the assay: small-molecule binders of Shh protein, primary screen, biochemical, small-molecule microarray, 635/667 nm fluorescence (AID 1151).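 Also: Shh protein binding to compounds spotted on small-molecule microarray slides; score combines spot fluorescence intensity with signal-to-noise across triplicate slides.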 The settings on record: small-molecule microarray binding, 635 nm fluorescence; higher = more signal.

Sequence of Follistatin (Homo sapiens) (P19883 whole entry, looked up): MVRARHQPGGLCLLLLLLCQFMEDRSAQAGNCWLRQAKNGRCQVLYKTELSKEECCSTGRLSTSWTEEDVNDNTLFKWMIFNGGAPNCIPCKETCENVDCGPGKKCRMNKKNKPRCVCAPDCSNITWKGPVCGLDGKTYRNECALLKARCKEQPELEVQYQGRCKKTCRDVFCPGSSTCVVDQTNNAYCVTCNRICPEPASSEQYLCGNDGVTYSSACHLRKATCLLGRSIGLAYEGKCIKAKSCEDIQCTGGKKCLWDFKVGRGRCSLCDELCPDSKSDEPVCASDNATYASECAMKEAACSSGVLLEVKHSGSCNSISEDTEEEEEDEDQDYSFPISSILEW
Sequence of Fibroblast growth factor 2 (Homo sapiens) (P09038 whole entry, looked up): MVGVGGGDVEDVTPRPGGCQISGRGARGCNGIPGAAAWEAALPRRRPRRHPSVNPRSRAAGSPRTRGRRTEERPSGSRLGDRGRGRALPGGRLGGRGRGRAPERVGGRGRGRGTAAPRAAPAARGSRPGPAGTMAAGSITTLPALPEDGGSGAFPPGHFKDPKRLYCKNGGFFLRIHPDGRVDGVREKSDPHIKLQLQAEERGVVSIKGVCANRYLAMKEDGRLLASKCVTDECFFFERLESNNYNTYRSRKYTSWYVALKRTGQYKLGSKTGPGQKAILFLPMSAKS
Sequence of Focal adhesion kinase 1 (Homo sapiens) (Q05397 whole entry, looked up): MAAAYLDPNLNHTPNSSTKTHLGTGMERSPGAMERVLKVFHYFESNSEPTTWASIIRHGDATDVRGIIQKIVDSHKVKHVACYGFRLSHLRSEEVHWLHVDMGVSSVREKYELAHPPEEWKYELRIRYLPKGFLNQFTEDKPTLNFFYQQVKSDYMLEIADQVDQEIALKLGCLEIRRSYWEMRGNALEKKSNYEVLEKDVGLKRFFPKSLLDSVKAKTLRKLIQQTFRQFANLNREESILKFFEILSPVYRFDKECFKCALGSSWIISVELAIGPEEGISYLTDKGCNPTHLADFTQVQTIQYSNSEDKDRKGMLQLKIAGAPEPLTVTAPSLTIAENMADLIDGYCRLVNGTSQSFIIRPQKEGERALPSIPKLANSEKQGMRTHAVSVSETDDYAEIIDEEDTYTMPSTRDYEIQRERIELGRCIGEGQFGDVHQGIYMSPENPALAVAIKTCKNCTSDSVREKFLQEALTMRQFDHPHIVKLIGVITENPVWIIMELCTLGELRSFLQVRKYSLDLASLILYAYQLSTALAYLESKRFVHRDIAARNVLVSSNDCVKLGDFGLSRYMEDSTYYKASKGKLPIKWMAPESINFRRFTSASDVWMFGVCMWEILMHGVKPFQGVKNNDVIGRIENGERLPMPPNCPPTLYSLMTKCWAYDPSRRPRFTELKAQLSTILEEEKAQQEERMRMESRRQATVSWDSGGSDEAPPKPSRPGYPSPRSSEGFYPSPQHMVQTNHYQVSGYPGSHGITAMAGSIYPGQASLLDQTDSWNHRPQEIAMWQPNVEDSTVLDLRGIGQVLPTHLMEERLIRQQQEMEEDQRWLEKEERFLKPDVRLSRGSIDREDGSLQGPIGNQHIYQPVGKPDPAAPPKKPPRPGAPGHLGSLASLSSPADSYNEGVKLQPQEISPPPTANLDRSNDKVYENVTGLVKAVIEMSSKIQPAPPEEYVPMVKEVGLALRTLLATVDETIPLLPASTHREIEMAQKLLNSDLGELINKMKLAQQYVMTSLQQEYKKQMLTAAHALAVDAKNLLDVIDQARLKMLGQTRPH

Regarding `CN(C)C(=O)[C@@]1(CCS(=O)(=O)c2ccccc2)N=C(c2ccc(OCCCO)cc2)O[C@H]1c1ccccc1N=[N+]=[N-]`, the composite z-score in assay [1] was 0.838; in assay [2], 1.25; in assay [3], 0.601; in assay [4], 1; in [5], 1.1; in assay [6] it was 0.58. Moreover, the composite z-score with Lefty1 came to 0.267; in [8] it was 0.371; in assay [10], 1; in assay [15] it was 1.82; in assay [16], 0.0569; with Torsin-1A (Homo sapiens) [17], 0.155. The results for the composite z-score (in the assay with Torsin-1A (Homo sapiens) [18]; in assay [19]) were 0.797 and -0.337, respectively. The z-score in [7] is 0.371; in assay [9] it was -11 (active); in [11], -3.2 (inactive); in assay [12], 1.75 (inactive); in assay [13] it was 0.447 (inactive); in assay [14] it was -1.37 (inactive).

With `COCCOC(=O)N1C(=O)[C@@]2(c3cc(C#CC4=CCCCC4)ccc31)[C@H](C(=O)N1CCc3cc(OC)c(OC)cc3C1)[C@H]1C(=O)O[C@H](c3ccccc3)[C@H](c3ccccc3)N1[C@@H]2c1ccc(O)cc1`, the composite z-score in assay [1] came out at 1.62; in assay [2] it was 1.2; in assay [3], 0.596; in assay [4] it was 0.947; in [5] it was 0.861; in assay [6], 0.998. In addition, the composite z-score with Lefty1 came out at 0.917; in assay [8], 0.854; in [10], 0.718; in [15], 1.85; in [16] it was 0.467; with Torsin-1A (Homo sapiens) [17], 0.544. The composite z-score turned out to be 1.23 with Torsin-1A (Homo sapiens) [18] and 1.67 in assay [19]. The z-score was -0.608 in [7]; -0.914 (inactive) in assay [9]; -0.447 (inactive) in assay [11]; 0.108 (inactive) in assay [12]; -0.321 (inactive) in assay [13]; -0.539 (inactive) in assay [14].

For `CC(C)C(=C=CC[C@@H](O)c1cccc(OCCO)c1)CCO`, the composite z-score in [1] is 0.241; in [2], 0.0895; in assay [3], -0.0966; in [4] it was 0.236; in assay [5] it was 1.14; in assay [6], 1.61. Besides, the composite z-score is 0.524 with Lefty1; 0.271 in assay [8]; 0.263 in [10]; -0.236 in assay [15]; 0.442 in assay [16]; 0.462 in the assay with Torsin-1A (Homo sapiens) [17]. Besides, the composite z-score was 0.0336 with Torsin-1A (Homo sapiens) [18] and 0.567 in [19]. For the same compound, the z-score was 0.265 in assay [7]; -0.852 (inactive) in [9]; -0.219 (inactive) in assay [11]; -0.468 (inactive) in [12]; 1.37 (inactive) in assay [13]; -0.755 (inactive) in assay [14].

Turning to `COCCOC(=O)N1C(=O)[C@@]2(c3cc(C#CCNC(N)=O)ccc31)[C@H](C(=O)NC[C@H](O)c1ccccc1)[C@H]1C(=O)O[C@H](c3ccccc3)[C@H](c3ccccc3)N1[C@@H]2c1ccc(OCCO)cc1`, the composite z-score stood at 0.991 in [1]; 1.16 in [2]; 0.707 in assay [3]; 0.884 in assay [4]; 1.18 in assay [5]; 0.581 in [6]. The composite z-score in the assay on Lefty1 was 0.753; in assay [8] it was 0.851; in [10] it was 0.0906; in assay [15], 0.516; in assay [16] it was -0.192; with Torsin-1A (Homo sapiens) [17], 0.131. Also, the composite z-score with Torsin-1A (Homo sapiens) [18] worked out at 0.219; in assay [19] it was 0.783. For the same compound, the z-score in assay [7] is -0.71; in assay [9], -0.496 (inactive); in assay [11], -0.8 (inactive); in assay [12] it was -0.297 (inactive); in assay [13], -0.606 (inactive); in assay [14], -0.965 (inactive).

For `CN(C)C(=O)[C@]1(Cc2ccccc2)N=C(c2ccc(OCCCO)cc2)O[C@@H]1c1ccccc1`, the composite z-score in [1] is 2.94; in assay [2], 1.25; in assay [3], 0.593; in [4], 1; in assay [5], 0.973; in assay [6] it was -0.263. Besides, the composite z-score in the assay with Lefty1 was -0.222; in assay [8], 1.2; in [10], 0.0831; in assay [15], 0.589; in assay [16], 0.0184; in the assay with Torsin-1A (Homo sapiens) [17], 0.193. Also, the composite z-score was 0.71 with Torsin-1A (Homo sapiens) [18] and -0.46 in [19]. Besides, the z-score in assay [7] was 0.473; in assay [9], -0.701 (inactive); in [11], -3.35 (inactive); in assay [12], 0.18 (inactive); in [13] it was 1.24 (inactive); in assay [14], 0.14 (inactive).

Take `CCCC=C(CCC)[C@@H](NS(=O)(=O)c1ccc(Cl)cc1)c1ccccc1`: the composite z-score in assay [1] was 1.12; in assay [2], -0.382; in assay [3], 0.884; in assay [4] it was 0.522; in assay [5], -0.883; in assay [6], -0.919. Further, the composite z-score in the assay with Lefty1 was -1.17; in assay [8], 0.303; in [10] it was 0.0207; in assay [15], 0.489; in assay [16] it was 0.0807; with Torsin-1A (Homo sapiens) [17], -0.721. In addition, the composite z-score with Torsin-1A (Homo sapiens) [18] was -0.292; in assay [19] it was -1.12. Besides, the z-score in [7] is -0.576; in [9], 1.8 (inactive); in [11], -2.29 (inactive); in [12] it was -0.527 (inactive); in assay [13], 0.197 (inactive); in assay [14], 0.261 (inactive).

In the case of `COC(=O)[C@@]1(Cc2ccccc2)[C@H]2c3cc(C(=O)N4CCCC4)n(Cc4ccc(C(F)(F)F)nc4)c3C[C@H]2CN1C(=O)c1ccccc1`, the composite z-score is 0.472 in assay [1]; 1.28 in assay [2]; 1.23 in [3]; 1.06 in assay [4]; 0.778 in assay [5]; -0.38 in [6]. Besides, the composite z-score in the assay with Lefty1 was 0.333; in assay [8], 1.05; in assay [10], 0.836; in [15], 1.78; in assay [16], 0.446; in the assay with Torsin-1A (Homo sapiens) [17], 1.03. The composite z-score is 0.774 with Torsin-1A (Homo sapiens) [18] and -0.878 in [19]. The z-score in assay [7] was 1.32; in [9], 2.36 (inactive); in assay [11], -2.97 (inactive); in assay [12], 0.519 (inactive); in assay [13], 0.0075 (inactive); in [14], -0.611 (inactive).
